Shown are actives, neighbours in structure and some others; about 2.1% of the full set was active somewhere.
VHR inh abs = VHR1 phosphatase inhibitors, primary screen, biochemical, absorbance, uHTS; Dual specificity protein phosphatase 3 (Homo sapiens), P51452; recombinant VHR phosphatase, pNPP absorbance; inhibition, % at 13.3 µM; actives 0.52% (n = 290,000); in the data active means inhibition above about 50%
Target sequence (P51452 whole entry, looked up): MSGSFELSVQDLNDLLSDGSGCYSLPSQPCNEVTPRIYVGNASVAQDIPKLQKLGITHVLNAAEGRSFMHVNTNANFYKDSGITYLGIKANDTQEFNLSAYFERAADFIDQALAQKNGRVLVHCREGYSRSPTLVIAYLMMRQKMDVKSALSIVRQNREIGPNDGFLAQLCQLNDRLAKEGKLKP
MazF activator = activators of E. coli MazEF toxin-antitoxin RNase, primary screen, biochemical, fluorescence, uHTS; Endoribonuclease toxin MazF (Escherichia coli (strain K12)), P0AE70; activation, % at 20 µM; actives 0.32% (n = 350,000); FAM/BHQ RNA-DNA oligo cleavage fluorescence, 5 h; in the data active means activation above about 50%
Target sequence (P0AE70 whole entry, looked up): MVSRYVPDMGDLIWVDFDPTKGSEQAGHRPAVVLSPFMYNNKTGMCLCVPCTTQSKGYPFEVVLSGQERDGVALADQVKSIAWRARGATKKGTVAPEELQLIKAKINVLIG
PrP UTR inh = inhibition of PrP 5' UTR reporter expression | cell-based PrP 5' UTR mRNA reporter, plate reader | inhibition, % (concentration not given with the values) | actives 0.35% (n = 340,000) | AID 488862, 2010; in the data active means inhibition above about 52%; further: 0 = median of the neutral control wells
PfHsp40 rescue = rescue of yeast from PfHsp40 toxicity, primary screen, S. cerevisiae, ATP luminescence. S. cerevisiae expressing PfHsp40, growth rescue. growth rescue, % at 12.5 µM. actives 0.68% (n = 340,000); in the data active means growth rescue above about 28%, passing the limit was not always enough;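 further: yeast W303a lacking pdr1 and pdr3 grown in galactose medium; growth measured after three days at 30 °C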
PrPC TRFRET = inhibitors of human cell surface prion protein PrPC, primary screen, cell-based, TR-FRET. actives 0.43% (n = 370,000). TR-FRET read-out. inhibition, % at 13.8 µM. Major prion protein (Homo sapiens), P04156. AID 720596, 2013; in the data active means inhibition above about 24%; further: 0% = median of the test wells and 100% = reference compound wells
BJeLR lethal = MLPCN primary cell-based screen for lethality selective to Ras in HRASV12 cells | BJeLR (HRASV12) viability, CellTiter-Glo ATP luminescence, 48 h | actives 0.17% (n = 300,000) | AID 1554, 2009 | inhibition, % (concentration not given with the values); in the data active means inhibition above about 50%
Starred values were filed as active, the others as inactive; . = no result given; + = active, no number.

SMILES | VHR inh abs | MazF activator | PrP UTR inh | PfHsp40 rescue | PrPC TRFRET | BJeLR lethal
CN(/N=C/c1ccc(N(C)C)cc1)C1=NS(=O)(=O)c2ccccc21 | 2.4 | + | -32.9 | 0.8 | -8.3 | 31.1
O=C(NCc1cccnc1)c1ccc(-c2cc3ccccc3oc2=O)cc1 | 17.5 | -17.3 | -54.5 | 0.0 | -39.7 | 66.3*
COC(=O)[C@H](Cc1ccccc1)NC(=O)N1Cc2ccccc2C[C@H]1C(=O)OC | 18.2 | -5.9 | 3.0 | -0.8 | -1.1 | 1.9
CCOC(=O)N1CCN(c2ncnc3c2oc2nc(C(C)C)c4c(c23)CCC4)CC1 | 3.0 | 55.0* | -20.5 | 0.7 | -7.8 | -9.2
COc1ccc(NS(=O)(=O)c2cc(NC(=O)C3=NN(c4ccccc4)C(=O)CC3)ccc2OC)cc1 | . | 8.8 | -10.5 | -0.4 | -3.0 | .
O=C(Nc1ccccc1Oc1cccnc1)C1CCCN(Cc2ccc(F)cc2)C1 (configuration not stated) | 57.1* | -1.4 | -3.1 | -0.8 | 1.4 | 8.0
CC(=O)Nc1ccc(S(=O)(=O)NCCC(=O)Nc2ccc(C)cn2)cc1 | 6.5 | -0.7 | -21.0 | 18.4 | 4.4 | 5.8
CCN(c1ccccc1)S(=O)(=O)c1ccc(C(=O)Nc2nnc(CSC)o2)cc1 | 18.8 | 0.1 | -13.7 | 40.0* | 3.2 | 6.8
Cc1cccc(NC(=S)N2CCN(c3ccccc3F)CC2)c1C | 8.6 | 6.9 | 0.4 | -0.5 | 5.0 | 7.3
O=C1c2ccccc2C2(c3ccccc3)N1CCN2C(=O)C(Cl)(Cl)Cl (configuration not stated) | 26.3 | 1.7 | -31.5 | 122.0* | -0.4 | -0.7
CCc1nc2ccc(C(=O)NCCC(C)C)cn2c1N(CC)CCOC | . | . | . | . | 4.8 | .
O=C(COC(=O)c1ccc(O)cc1O)Nc1ccc2c(c1)OCCO2 | . | 9.5 | -39.6 | -0.4 | 4.5 | .
COc1cc(C2/C(=C(\O)c3ccc4c(c3)OCCO4)C(=O)C(=O)N2Cc2ccco2)cc(OC)c1OC (configuration not stated) | -1.9 | -1.3 | 2.6 | -0.6 | -9.9 | .
CN(C)S(=O)(=O)c1cccc(C(=O)N/N=C\c2cccc(C#N)c2)c1 | . | . | . | . | -5.1 | .
CCN(CC)CCCNC(=O)c1ccc2c(Cl)c3c(nc2c1)CCCC3 | 14.1 | 0.5 | 1.9 | 0.8 | -7.8 | -7.6
Cc1ccc(/C=C2\SC(=S)N(C(Cc3ccccc3)C(=O)O)C2=O)cc1 (configuration not stated) | 11.9 | -6.3 | -17.6 | 160.6* | -0.8 | -18.0
COc1cc(C2CC(=O)Oc3cc4c(cc32)OCO4)cc(OC)c1OC (configuration not stated) | . | -0.3 | -13.1 | -0.3 | -4.9 | .
COc1ccccc1OCCCCN1CCCCC1 | 51.3* | 7.4 | -27.0 | -0.2 | -1.8 | 3.7
CCCc1cc(-c2n[nH]c(=S)n2-c2cccc(C)c2)cs1 | 19.7 | 11.2 | -23.2 | 67.7* | 10.9 | 1.9
COc1ccc(NC(=O)CN2CCN(CC(=O)Nc3ccccc3Cl)CC2)cc1Cl | 50.8* | 0.4 | -14.8 | 0.9 | -8.5 | 13.3
O=C(/C=C/c1ccc([N+](=O)[O-])cc1)c1ccccc(=O)c1O | . | 1.1 | 5.1 | 0.2 | -7.8 | .
Cc1ccccc1-c1csc(C(C)(O)c2cccnc2)n1 (configuration not stated) | . | . | . | . | 8.8 | .
O=[N+]([O-])c1ccc(/C=N/n2c(CO)nc3ccccc32)s1 | 47.8 | 99.2* | -3.9 | -0.8 | -10.0 | 3.4
O=C(N/N=C/c1cc(Br)c(Br)o1)c1ccc2c(c1)OCCO2 | 5.1 | -3.7 | -92.9 | 1.3 | -0.1 | -10.1
CCOC(=O)CNC(=O)CNC(=O)c1ccc(OC(C)C)cc1 | 5.4 | 0.5 | . | . | 6.3 | 2.4
SMILES | VHR inh abs | MazF activator | PrP UTR inh | PfHsp40 rescue | PrPC TRFRET | BJeLR lethal
O=C(Cc1n[nH]c(=O)c2ccccc12)OCC(=O)c1ccc2c(c1)OCCO2 | 15.4 | -3.1 | 49.8 | 95.7* | 10.9 | 35.9
COCCCn1c(C(=O)NCCN2CCOCC2)cc2c(=O)n3ccccc3nc21 | 17.9 | 3.4 | 4.4 | 44.4* | -8.2 | -2.3
COC(=O)c1sc2nc(SCc3cccc(F)c3)n(N)c(=O)c2c1C | -8.5 | 133.1* | -42.4 | 0.8 | -4.5 | -2.0
COc1cccc2nc3cc(C)c(C)cc3nc12 | 22.8 | 3.7 | 0.6 | -3.5 | -23.6 | 58.5*
Cc1cc(OCc2cc(C(=O)N(C)CCc3cnn(C)c3)no2)cc(C)c1Cl | 1.1 | 2.9 | -62.3 | -0.4 | 1.7 | 0.3
COc1cc(NC2c3ccccc3C(=O)N2Cc2ccccc2Cl)cc(OC)c1 (configuration not stated) | -12.8 | -8.2 | -6.4 | 0.4 | 9.5 | -1.4
CCCn1c(SCC(=O)NC2CCCCC2)nnc1-c1ccco1 | 57.6* | 5.5 | -17.4 | -1.0 | -4.4 | -13.9
COC1CCN(C(=O)c2ccc(OC3CCN(CCc4ccccc4)CC3)cc2)CC1 | 30.5 | 5.6 | -7.7 | -1.1 | 2.6 | -5.8
COc1cccc(OC)c1C(=O)NC(=S)Nc1cccc(NC(=O)c2ccco2)c1 | 12.5 | 74.8* | -14.1 | -1.9 | -1.0 | -10.4
N#C/C(=C/c1ccco1)c1nc2ccccc2s1 | 8.2 | 64.7* | -64.9 | 11.0 | -22.2 | -7.0
COC(=O)[C@]12C[C@H](CC(=O)N3CCCCC3)C(=O)N(Cc3cccc4ccccc34)C1=C[C@H](C(C)(C)C)O[C@@H]2C | . | . | . | . | -2.9 | .
O=C(COC(=O)c1cc(Cl)ccc1O)NC(=O)NCc1ccccc1 | . | 2.7 | . | 0.3 | -1.9 | .
Oc1ccc2ccccc2c1-c1sc(Nc2ccccc2)n[n+]1-c1ccc(F)cc1 | 1.1 | + | -27.4 | -0.6 | -6.3 | 14.7
CN=C(Nc1ccc(C)c(C)c1)SC1CC(=O)N(c2ccc(OC)cc2)C1=O (configuration not stated) | 6.9 | 0.4 | -9.1 | 2.6 | 1.6 | -6.4
O=C(CSc1nnc(SCc2ccc(Cl)cc2)s1)N/N=C/c1c[nH]c2ccccc12 | . | 64.0* | -25.5 | -0.3 | 6.7 | -2.0
CCN1/C(=C/C(C)=C/c2sc3ccccc3[n+]2CC)Sc2ccccc21 | 17.9 | -49.4 | 28.0 | 0.8 | 12.7 | 63.5*
CCOCCCNCc1ccc(OC)cc1 | 19.6 | -1.8 | -30.6 | 0.6 | -8.1 | 7.0
Cc1oc(-c2cccc(Cl)c2)nc1CS(=O)(=O)CC(=O)NCCN1CCCC1 | 33.0 | 5.5 | -20.5 | 0.0 | -0.9 | 12.1
COc1ccc(-c2cn[nH]c2-c2ccc(OCc3ccccc3)cc2O)cc1 | 11.6 | -0.9 | -0.7 | 115.2* | 3.6 | -9.1
COC(=O)c1cc(CNC(=O)c2ccc(S(=O)(=O)N(C)c3ccccc3)cc2)ccc1OC | . | 4.2 | -8.9 | 1.1 | 4.3 | .
CNC(=O)c1cc2c(s1)CCCCCC2 | -0.1 | 3.5 | -63.8 | -0.6 | 3.9 | -6.6
